# Measurements reported in PubChem BioAssay (NCATS).
# “And” between values parts separate entries of the source, which are not always exact repeats. Equal entries are not always repeated. Inconclusive results are not listed. Some compounds were tested as several samples or in several runs, with calls that do not always agree. Unmarked numbers belong to inactive results. The source made the active and inactive calls. Calls follow the shape of the dose curve; as a rule, active = well fitted curve in the direction sought with a large enough effect; inconclusive = small, poorly fitted or top-dose-only effect, or another doubt; inactive = no such curve, though single readings can be large; an effect the other way counts as inactive or inconclusive.
# What was measured:
# [1] = tested on: SKOV3; assay: Primary qHTS to identify gynecologic anti-cancer compounds using libraries of approved drugs and bioactive compounds (AID 1345084); settings: Gynecologic cancer cell panel viability, ATPlite luminescence, 48 h; series mostly up to 57.5 µM; also: nearly all actives have a fitted effect of over 55% in size
# Outline: (§1)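 Cell viability after 48 h drug treatment, ATPlite luminescence readout; five doses.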
# [2] = tested on: Tov-21-G; assay: as above; settings: Gynecologic cancer cell panel viability, ATPlite luminescence, 48 h; series mostly up to 57.5 µM
# Outline: as §1
# [3] = tested on: Tov112D; assay: as above; settings: Gynecologic cancer cell panel viability, ATPlite luminescence, 48 h; series mostly up to 57.5 µM
# Outline: as §1
# [4] = Drug repurposing screens with cells derived from glioblastoma tumor samples (AID 1345199); settings: GBM patient neurospheres viability, ATP luminescence, 48 h; also: nearly all actives have a fitted effect of over 40% in size; also: potency is read from the fitted curve at half-maximal effect
# Outline: (§2)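 Primary testing used CD133+ neurospheres from four GBM patients, seven concentrations, 48 h exposure and ATP-based viability; confirmation added three slower-growing patient lines.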
# [5] = tested on: astro; assay: as above; settings: viability, ATP luminescence, 48 h; series mostly up to 45.9 µM
# Outline: as §2
# [6] = at 20 µM (top of the series), tumour line C
# [7] = at 21.2 µM (top of the series), tumour line B
# [8] = at 21.2 µM (top of the series), tumour line D
# [9] = at 21.3 µM (top of the series), tumour line A
# [10] = at 45.9 µM (top of the series), tumour line B
# [11] = at 45.9 µM (top of the series), tumour line D
# [12] = at 46 µM (top of the series), tumour line A
# [13] = at 46.1 µM (top of the series), tumour line C
# % is scaled to controls: 0 for no effect and ±100 for the full control effect.
smiles,measurement,setting,value
Cc1c(-c2ccccc2)oc2c(C(=O)OCCN3CCCCC3)cccc2c1=O,Potency,[1],inactive
same,Potency,[2],inactive
same,Potency,[3],inactive
same,"activity, negative = cell killing",[4]; [6],10.4%
same,"activity, negative = cell killing",[4]; [7],-10.2%
same,"activity, negative = cell killing",[4]; [8],-18.3%
same,"activity, negative = cell killing",[4]; [9],-8.03%
same,Potency,[5],inactive
CCN[C@@H]1C[C@H](N)[C@@H](OC2OC(CN)=CCC2N)[C@H](O)[C@H]1O[C@H]1OC[C@](C)(O)[C@H](NC)[C@H]1O (some centres not stated),"activity change, negative = cytotoxicity",[1],-8.65% [at 0.462 µM]
same,"activity change, negative = cytotoxicity",[2],7.74% [at 0.462 µM]
same,"activity change, negative = cytotoxicity",[3],-3.87% [at 0.462 µM]
same,"activity, negative = cell killing",[4]; [10],-4.35%
same,"activity, negative = cell killing",[4]; [11],14.1%
same,"activity, negative = cell killing",[4]; [12],-22.3%
same,"activity, negative = cell killing",[4]; [13],-13.2%
same,Potency,[5],inactive
CCN1CCCC(OC(=O)C(c2ccccc2)c2ccccc2)C1 (configuration not stated),Potency,[1],inactive
same,Potency,[2],inactive
same,Potency,[3],inactive
same,"activity, negative = cell killing",[4]; [6],-5.6%
same,"activity, negative = cell killing",[4]; [7],-12.3%
same,"activity, negative = cell killing",[4]; [8],-10.7%
same,Potency,[4]; tumour line A,8.91 µM (active)
same,Potency,[5],inactive
Nc1ccc(S(=O)(=O)Nc2cnc3ccccc3n2)cc1,Potency,[1],inactive
same,Potency,[2],inactive
same,Potency,[3],inactive
same,"activity, negative = cell killing",[4]; [10],0.475%
same,"activity, negative = cell killing",[4]; [11],3.34%
same,"activity, negative = cell killing",[4]; [12],-15.8%
same,"activity, negative = cell killing",[4]; [13],4.45%
same,Potency,[5],inactive
CC(C)Cc1ccc(CC(=O)O)cc1,Potency,[1],inactive
same,Potency,[2],inactive
same,Potency,[3],inactive
same,"activity, negative = cell killing",[4]; [10],-12.1%
same,"activity, negative = cell killing",[4]; [11],-2.06%
same,"activity, negative = cell killing",[4]; [12],-12.4%
same,"activity, negative = cell killing",[4]; [13],9.2%
same,Potency,[5],inactive
CCC(Cc1c(I)cc(I)c(N)c1I)C(=O)O (configuration not stated),Potency,[1],inactive
same,Potency,[2],inactive
same,Potency,[3],inactive
same,"activity, negative = cell killing",[4]; [6],4.71%
same,"activity, negative = cell killing",[4]; [7],4.87%
same,"activity, negative = cell killing",[4]; [8],3.32%
same,"activity, negative = cell killing",[4]; [9],-20%
same,Potency,[5],inactive
COc1cc(C(=O)NCc2ccc(OCCN(C)C)cc2)cc(OC)c1OC,Potency,[1],inactive
same,Potency,[2],inactive
same,Potency,[3],inactive
same,"activity, negative = cell killing",[4]; [6],-15.6%
same,"activity, negative = cell killing",[4]; [7],-6.09%
same,"activity, negative = cell killing",[4]; [8],-9.89%
same,"activity, negative = cell killing",[4]; [9],-23.1%
same,Potency,[5],inactive
CCc1nn(CCCN2CCN(c3cccc(Cl)c3)CC2)c(=O)n1CCOc1ccccc1,Potency,[1],inactive
same,Potency,[2],inactive
same,Potency,[3],inactive
same,"activity, negative = cell killing",[4]; [10],-29%
same,"activity, negative = cell killing",[4]; [13],-17.6%
same,Potency,[4]; tumour line A,7.94 µM (active) and 10 µM (active)
same,Potency,[4]; tumour line D,15.8 µM (active) and 11.2 µM (active)
same,Potency,[5],35.5 µM (active) and 25.1 µM (active)
CCCc1ncc(C[n+]2ccccc2C)c(N)n1,Potency,[1],inactive
same,Potency,[2],inactive
same,Potency,[3],inactive
same,"activity, negative = cell killing",[4]; [6],11.7%
same,"activity, negative = cell killing",[4]; [7],-1.46%
same,"activity, negative = cell killing",[4]; [8],-1.64%
same,"activity, negative = cell killing",[4]; [9],-22.4%
same,Potency,[5],inactive
COc1ccc(-c2cc(C(F)F)nn2-c2ccc(S(N)(=O)=O)cc2)cc1F,Potency,[1],inactive
same,Potency,[2],inactive
same,Potency,[3],inactive
same,"activity, negative = cell killing",[4]; [10],-10.4%
same,"activity, negative = cell killing",[4]; [11],-9.89%
same,"activity, negative = cell killing",[4]; [12],-29.7%
same,"activity, negative = cell killing",[4]; [13],2.98%
same,Potency,[5],inactive
CCN(CC)CCNC(=O)c1cc(Br)c(N)cc1OC,Potency,[1],inactive
same,Potency,[2],inactive
same,Potency,[3],inactive
same,"activity, negative = cell killing",[4]; [10],-11.2%
same,"activity, negative = cell killing",[4]; [11],-11.8%
same,"activity, negative = cell killing",[4]; [13],-28.9%
same,Potency,[4]; tumour line A,7.94 µM (active)
same,Potency,[5],inactive
NCc1ccccc1Sc1ccccc1CO,Potency,[1],inactive
same,Potency,[2],inactive
same,Potency,[3],inactive
same,"activity, negative = cell killing",[4]; [10],-12.4%
same,"activity, negative = cell killing",[4]; [11],-24%
same,"activity, negative = cell killing",[4]; [13],-18%
same,Potency,[4]; tumour line A,35.5 µM (active)
same,Potency,[5],inactive
CCNC(=O)NCc1cccc(Cl)c1,Potency,[1],inactive
same,Potency,[2],inactive
same,Potency,[3],inactive
same,"activity, negative = cell killing",[4]; [10],-11.2%
same,"activity, negative = cell killing",[4]; [11],-6.28%
same,"activity, negative = cell killing",[4]; [12],-30%
same,"activity, negative = cell killing",[4]; [13],-10.1%
same,Potency,[5],inactive
CC(=O)N[C@@H](CCC(=O)O)C(=O)O,Potency,[1],inactive
same,Potency,[2],inactive
same,Potency,[3],inactive
same,"activity, negative = cell killing",[4]; [10],2.35%
same,"activity, negative = cell killing",[4]; [11],-7.45%
same,"activity, negative = cell killing",[4]; [12],-9.15%
same,"activity, negative = cell killing",[4]; [13],-3.96%
same,Potency,[5],inactive
O=C(O)CCc1nc2ccccc2[nH]1,Potency,[1],inactive
same,Potency,[2],inactive
same,Potency,[3],inactive
same,"activity, negative = cell killing",[4]; [10],-11.4%
same,"activity, negative = cell killing",[4]; [11],5.36%
same,"activity, negative = cell killing",[4]; [12],-40.1%
same,"activity, negative = cell killing",[4]; [13],-13.5%
same,Potency,[5],inactive
CCN(CC)CCNC(=O)COc1ccc(OC)cc1,Potency,[1],inactive
same,Potency,[2],inactive
same,Potency,[3],inactive
same,"activity, negative = cell killing",[4]; [10],-17.2%
same,"activity, negative = cell killing",[4]; [11],-10.2%
same,"activity, negative = cell killing",[4]; [12],-59%
same,"activity, negative = cell killing",[4]; [13],-17.2%
same,Potency,[5],inactive
CN(C)CCC[C@@]1(c2ccc(F)cc2)OCc2cc(C#N)ccc21,Potency,[1],inactive
same,Potency,[2],inactive
same,Potency,[3],inactive
same,"activity, negative = cell killing",[4]; [10],11.5%
same,"activity, negative = cell killing",[4]; [11],-13.7%
same,"activity, negative = cell killing",[4]; [12],-29.3%
same,"activity, negative = cell killing",[4]; [13],2.89%
same,Potency,[5],inactive
O=C(O)CCNC(=O)c1ccccc1,Potency,[1],inactive
same,Potency,[2],inactive
same,Potency,[3],inactive
same,"activity, negative = cell killing",[4]; [10],-3.69%
same,"activity, negative = cell killing",[4]; [11],-10.8%
same,"activity, negative = cell killing",[4]; [12],-25.4%
same,"activity, negative = cell killing",[4]; [13],-11.5%
same,Potency,[5],inactive
Cc1cc(-c2ccccc2)nnc1NCCN1CCOCC1,Potency,[1],inactive
same,Potency,[2],inactive
same,Potency,[3],inactive
same,"activity, negative = cell killing",[4]; [10],-18.6%
same,"activity, negative = cell killing",[4]; [11],-4.44%
same,"activity, negative = cell killing",[4]; [13],-11.7%
same,Potency,[4]; tumour line A,12.6 µM (active)
same,Potency,[5],inactive
